Assay [1] addresses Tumor necrosis factor receptor superfamily member 10B (Homo sapiens) (UniProt O14763). The experiment in a line: viability loss of caspase-8 NB7 cells with TRAIL – with/without TRAIL, luminescence panel, confirmation (AID 651596). Conditions: NB7 neuroblastoma + caspase-8, TRAIL sensitization, NB7 Caspase-8, with TRAIL, mean of runs, at 10 µM, stronger effect = higher value.
Test in assay [2]: as above
Conditions: NB7 neuroblastoma + caspase-8, without TRAIL, NB7 Caspase-8, without TRAIL, mean of runs, at 10 µM.

The text below walks through data of PubChem BioAssay.

Structures are written as SMILES.

Sequence of Tumor necrosis factor receptor superfamily member 10B (Homo sapiens) (O14763 whole entry, looked up): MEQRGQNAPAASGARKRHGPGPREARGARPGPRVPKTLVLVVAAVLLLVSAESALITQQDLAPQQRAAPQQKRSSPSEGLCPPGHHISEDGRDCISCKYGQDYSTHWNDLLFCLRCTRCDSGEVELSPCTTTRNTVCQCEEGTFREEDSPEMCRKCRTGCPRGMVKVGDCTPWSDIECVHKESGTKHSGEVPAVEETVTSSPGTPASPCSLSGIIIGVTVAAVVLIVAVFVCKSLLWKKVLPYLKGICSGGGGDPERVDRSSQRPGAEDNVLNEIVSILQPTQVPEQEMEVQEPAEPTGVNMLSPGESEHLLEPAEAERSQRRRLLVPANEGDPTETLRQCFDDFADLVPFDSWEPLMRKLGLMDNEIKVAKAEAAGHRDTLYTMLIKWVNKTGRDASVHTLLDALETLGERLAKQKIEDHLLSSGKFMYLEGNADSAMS

`Oc1ccc(-c2cn3ccccc3n2)cc1`: the activity in assay [1] was found to be 45.3%; in assay [2], 45.5%.

In the case of `Cn1cccc1/C=C1\CCc2ccccc2C1=O`, the activity in assay [1] amounted to 63.4%; in assay [2] it was 51.8%.

As for `c1ccc(CNc2nc(NCC3CC3)nc3cc(-c4ccccc4)sc23)cc1`, the results for the activity in assay [1] and in assay [2] were 15.9% and 16.7%, respectively.

As to `Clc1ccccc1CSc1nc2ccncc2[nH]1`, the activity came to 79% in assay [1] and 79.3% in assay [2].

As for `CC(C)Cc1ccc(C(C)CC2=CCC(CN(C)C)C2=O)cc1` (stereo not given), the activity was 86.2% in assay [1] and 91.8% in assay [2].

In the case of `Cc1cc(/C(N)=N/OC(=O)c2ccccc2Cl)no1`, the activity came out at 63.5% in assay [1] and 68.1% in assay [2].

Take `Cc1ccc(C)c(NC(=S)NC(NC(=O)Cc2cccc3ccccc23)C(Cl)(Cl)Cl)c1` (stereo not given): the activity in assay [1] came to 82.6%; in assay [2], 87.8%.

Turning to `CCOC(=O)c1cc2c(C)n(-c3ccc(C)cc3)c(C)c2ccc1=O`, the activity in assay [1] stood at 74.9%; in assay [2], 63.9%.

Take `CC(c1ccco1)N(C(=O)COc1ccc(Cl)cc1Cl)c1ccccn1` (stereo not given): the activity was -4.47% in assay [1] and 10.2% in assay [2].

For `Cc1ccc(NC2=Nc3ccccc3CS2)cc1`, the activity came to 57.4% in assay [1] and 38% in assay [2].

In the case of `Nc1nc(Nc2ccc(Cl)cc2)nc2ccccc12`, the activity in assay [1] stood at 84.4%; in assay [2] it was 83.5%.

On to `Cn1c(N)c(C(=O)CCl)c(=O)n(Cc2ccccc2)c1=O`, for which the activity in assay [1] amounted to 96%; in assay [2] it was 77.9%.

Take `O=C(COc1ccc2ccccc2c1)Nc1nccs1`: the activity in assay [1] turned out to be 58%; in assay [2] it was 55.8%.

In the case of `O=C(/C=C/Nc1ccccc1F)c1ccc(Br)cc1`, the values for the activity in assay [1] and in assay [2] were 62.2% and 59.5%, respectively.

Regarding `Cc1cc(C)cc(N2C(N)=NC(N)=NC2c2cccc(Cl)c2)c1` (stereo not given), the results for the activity in assay [1] and in assay [2] were 57.8% and 74.3%, respectively.

As for `C=C(C)CSc1nnc2n(Cc3ccccc3)c(=O)c3c4c(sc3n12)CCC4`, the activity in assay [1] was 90.4%; in assay [2] it was 90%.

For the molecule `CN(CCO)c1cc(Sc2nc3ccccc3s2)c2nonc2c1[N+](=O)[O-]`, the activity in assay [1] was found to be 18.5%; in assay [2], 91.7%.

On to `N/C(=N\OC(=O)COc1ccc(Cl)cc1Cl)c1ccccn1`, for which the activity in assay [1] was determined as 37%; in assay [2] it was 52.3%.

Turning to `CC1(C)N=C(N)N=C(N)N1c1cccc(C#N)c1`, the activity in assay [1] came out at 81.8%; in assay [2], 86.1%.

Turning to `Cc1cccc2sc(NNC(=O)c3ccc(S(=O)(=O)N4CC(C)CC(C)C4)cc3)nc12` (stereo not given), the activity in assay [1] worked out at 55.6%; in assay [2] it was 49.8%.

As to `O=C(Nc1ccc2c(c1)OCCO2)C(=O)c1c[nH]c2ccccc12`, the activity was determined as 83.2% in assay [1] and 90.5% in assay [2].

With `O=C(/C=C/NNC(=O)c1ccccc1)c1ccc([N+](=O)[O-])cc1`, the activity worked out at 21.4% in assay [1] and 20% in assay [2].

Consider `COc1ccc(Nc2nc(N)nc(CCl)n2)cc1`, for which the values for the activity in assay [1] and in assay [2] were 99.1% and 98.3%, respectively.

For the molecule `N/C(Cc1ccc(Cl)cc1)=N\OC(=O)c1ccc2ccccc2c1`, the values for the activity in assay [1] and in assay [2] were 98.5% and 95%, respectively.

With `C/C(=N\Nc1nncc2ccccc12)c1cccc(OC(F)F)c1`, the activity in assay [1] is 75.8%; in assay [2], 72.8%.

Take `CCc1c(C)[nH]c2c(C)cccc2c1=O`: the figures for the activity in assay [1] and in assay [2] were 56.4% and 64.3%, respectively.

In the case of `Cc1nn(-c2ccccc2)c(C)c1/C=N/NC(=O)c1cc(-c2ccc(Cl)s2)[nH]n1`, the activity in assay [1] amounted to 70.1%; in assay [2] it was 72.8%.

Regarding `Cc1cc(C)c(C)c(S(=O)(=O)N2CCN(CC(=O)c3c(N)n(Cc4ccccc4)c(=O)n(C)c3=O)CC2)c1C`, the activity was 76.3% in assay [1] and 79.4% in assay [2].

For `Cc1cc(-c2ccc(F)cc2)n2ncc(-c3ccccc3)c2n1`, the activity in assay [1] came out at 76.6%; in assay [2], 84.3%.

As to `Fc1ccccc1-c1ccc(/C=N/Nc2nc3ccccc3[nH]2)o1`, the activity was determined as 82.7% in assay [1] and 79.2% in assay [2].

For `O=C(Oc1ccc2ccccc2c1Cl)N1CCCCCC1`, the activity in assay [1] was 20.1%; in assay [2] it was 12.2%.

With `O=C(COc1ccc(/C=N/NC(=O)c2cc3ccccc3o2)cc1Br)Nc1ccccc1`, the results for the activity in assay [1] and in assay [2] were 93% and 96.8%, respectively.

For the molecule `COC(=O)c1nc(NC(=S)NC(=O)c2cccs2)sc1C`, the figures for the activity in assay [1] and in assay [2] were 53.8% and 37.9%, respectively.

Regarding `CN(C)c1ncnc2c1ncn2C1OC(CO)C(O)C1O` (stereo not given), the activity in assay [1] was found to be 57.1%; in assay [2], 45.3%.

On to `CCOc1cc(/C=C\[N+](=O)[O-])ccc1OCC(=O)Nc1ccccc1C`, for which the activity in assay [1] amounted to 88.8%; in assay [2], 91.9%.

In the case of `CC(/C=N/NC(=O)c1ccco1)=C\c1ccccc1`, the activity in assay [1] is 73.5%; in assay [2], 71.2%.

With `Cn1c2ccccc2c(=O)c2ccc(C#CC3(O)CCCCC3)cc21`, the activity in assay [1] came out at 91.3%; in assay [2] it was 83.4%.

For `Cc1ccc(-c2nc3cc(N)ccc3o2)cc1`, the activity is 69.2% in assay [1] and 60% in assay [2].

Take `CCOc1ccc(C(=O)N/N=C/c2ccccc2[N+](=O)[O-])cc1`: the activity in assay [1] was 68%; in assay [2], 62.8%.

For `Cc1ccc(O)c(-c2cc(-c3ccc(F)cc3)no2)c1`, the activity in assay [1] is 71.2%; in assay [2], 57.8%.

With `O=C1N(c2ccccc2)CCN1c1ccccc1`, the results for the activity in assay [1] and in assay [2] were 67.2% and 62.8%, respectively.

`Cc1nc(-c2ccc(NC(=O)c3ccc(Br)o3)cc2)cs1`: the activity is 68.5% in assay [1] and 67.5% in assay [2].

In the case of `O=C(NC1CCCCC1)C(c1cccnc1)N(C(=O)CCl)c1ccc(F)cc1` (stereo not given), the activity in assay [1] worked out at 99.2%; in assay [2], 98.8%.

Turning to `COc1ccc(C(=O)Nc2ccccc2C(=O)N/N=C/c2cccc3ccccc23)cc1`, the figures for the activity in assay [1] and in assay [2] were 98.8% and 95.8%, respectively.

`N#CCCCC#Cc1ccc2c(c1)COc1c3ccccc3nn1-2`: the activity was determined as 78.1% in assay [1] and 75.6% in assay [2].
